The values below come from PubChem BioAssay AID841 (Emory University Molecular Libraries Screening Center, 2007).

Hit rate of the full screen: of about 140,000 compounds, about 2,100 (1.5%) were called active. Only a selection was taken, and actives are over-represented in it overall. Values without a mark were called inactive. Cut-off read from the data, not from the text of the source: active = protection mostly above about 24% (no sharp cut-off); inactive = mostly below about 26%.

This assay is described as follows: compounds protecting cells from measles virus cytopathic effect, primary screen, measles RdRp inhibitor project, single point, MLSMR library, absorbance (AID 841). Conditions: Measles virus-infected cells, CPE protection, at 4 µM, active compounds read high.
Take `COC(=O)c1ccccc1NC(=O)CSc1nnnn1C`: the protection (pct of control) is 30.8%.
The value for `C=CCNC(=O)CSc1nc2sc(C)c(C)c2c(=O)[nH]1` was 1.51%; that for `COc1ccccc1-c1nnc(SCC(=O)Nc2cc(C)on2)o1` was 14.9%.
Consider `c1n[nH]c(NCc2ccc3c(c2)OCO3)n1`, for which the protection (pct of control) is 47.6% (active).
The value for `CC(C)(C)C1CCC(=NNC(=O)c2ccc(Br)o2)CC1` (stereo not given) was 3.96%.
The value for `CCCCCC(=O)Nc1ccc(C(=O)N/N=C/c2ccc([N+](=O)[O-])cc2)cc1` was 25.1%.
The value for `O=S(=O)(c1ccc(F)cc1)N1CCN(C(=S)NCc2ccco2)CC1` was 18.5%.
For the compound `COC(=O)c1sc(N)c(C(=O)OC)c1COC(=O)CNS(=O)(=O)c1ccc(C)cc1`, the protection (pct of control) was 12.3%.
Consider `CCCCCCCCC(=O)NCCOc1ccccc1`, for which the protection (pct of control) is 6.49%.
The value for `CC(=O)c1ccc(N2CCN(C(=O)c3ccc4nc[nH]c4c3)CC2)cc1` was 20.3%.
With `COc1ccccc1NC(=O)CSc1nnc(Cc2cccn2C)n1-c1ccc(F)cc1` the figure was 15.6%; with `CC1(C)CC(=O)C(C=NCCC2=CCCCC2)=C(O)C1`, 36.1% (active).
The value for `N=C(N)SCc1cccc2ccccc12` was 32.9%.
On to `O=C(Cn1nc(Cc2cccnc2)c2ccccc2c1=O)NCC1CCCO1` (stereo not given), for which the protection (pct of control) is 2.54%.
The value for `COC(=O)[C@H](Cc1ccccc1)NC(=O)N1CC(C)OC(C)C1` (stereo not given in full) was 13.1%.
The value for `Cc1cc(=O)n2nc(N3CCCC(C(=O)NCCC4=CCCCC4)C3)sc2n1` (stereo not given) was 38.4% (active).
The value for `CCOC(=O)c1c(NC(=S)NC(=O)c2ccco2)sc2c1CCCC2` was 37%; that for `COc1ccc(C)cc1NC(=O)CSc1ccc(Cl)cc1` was 9.52%.
Regarding `CCOc1ccc(S(=O)(=O)N2CCCCCC2)c2ccccc12`, the protection (pct of control) was 3.16%.
The value for `CCCCc1cc2c(s1)CCCC/C2=N/O` was 5.03%; that for `COc1ccc(OC)c(C2C3=C(N=c4s/c(=C\c5cccc(O)c5)c(=O)n42)c2ccccc2CC3)c1` (stereo not given) was 10.7%.
For the compound `CC(NC(=O)CSc1nc2c(cc1C#N)CN(C)CC2)c1ccccc1` (stereo not given), the protection (pct of control) is 48.7% (active).
With `COc1cc(/C=C/C(=O)OCC(=O)Nc2cccc(Oc3ccccc3)c2)ccc1O` the figure was 11.5%.
With `CN(Cc1ccccc1)C(=O)COC(=O)c1ccccc1Nc1ccccc1` the figure was 18.6%; with `CONc1nc2nonc2nc1NOC`, 8.78%.
